SRC2 TRFRET art = counter-screen for PPARgamma SRC-2 recruitment agonists: TR-FRET artefact; hits give high values; TR-FRET ratio at 8 µM; 200,000 compounds, 0.4% hits; AID 1049
PPARg SRC2 recr = promotes SRC-2 coactivator recruitment by human PPARgamma. 200,000 compounds, 0.34% hits. activation, % at 8 µM. PPARgamma LBD-SRC-2 recruitment, biochemical. P37231; in the data active = activation above about 22%;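 also: 0% = vehicle and 100% = reference agonist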
Target sequence (P37231 whole entry, looked up, the tested form may be a part): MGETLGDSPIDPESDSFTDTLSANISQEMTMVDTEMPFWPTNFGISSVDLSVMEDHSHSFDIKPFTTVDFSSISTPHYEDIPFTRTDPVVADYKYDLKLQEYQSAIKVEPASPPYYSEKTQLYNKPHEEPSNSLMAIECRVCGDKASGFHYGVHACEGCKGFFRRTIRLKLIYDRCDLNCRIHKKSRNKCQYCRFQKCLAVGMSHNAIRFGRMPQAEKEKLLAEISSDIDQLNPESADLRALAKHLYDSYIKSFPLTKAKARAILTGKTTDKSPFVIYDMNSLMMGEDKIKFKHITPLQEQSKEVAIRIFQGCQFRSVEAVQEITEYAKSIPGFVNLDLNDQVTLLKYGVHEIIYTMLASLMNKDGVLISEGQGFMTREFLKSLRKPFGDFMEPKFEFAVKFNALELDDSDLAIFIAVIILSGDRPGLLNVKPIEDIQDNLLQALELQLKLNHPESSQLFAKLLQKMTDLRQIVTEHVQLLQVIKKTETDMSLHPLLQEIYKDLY
PPARg SRC-3 ag = promotes SRC-3 coactivator recruitment by human PPARgamma; biochemical PPARgamma/SRC-3 coactivator recruitment assay; 200,000 compounds, 0.26% hits; P37231; AID 731; activation, % at 8 µM; in the data active = activation above about 23%;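 also: 0% = DMSO and 100% = reference agonist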
PPARg SRC1 recr = agonists of human PPARgamma SRC-1 coactivator recruitment; P37231; PPARgamma-SRC-1 coactivator recruitment biochemical assay; activation, % at 8 µM; 200,000 compounds, 0.41% hits; in the data active = activation above about 19%;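 also: 0% = DMSO and 100% = reference agonist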
SRC3 TRFRET art = flags TR-FRET format artefacts in PPARgamma SRC-3 recruitment agonist screen; TR-FRET artefact counter-screen, PPARgamma/SRC-3 format; hits give high values; TR-FRET ratio at 8 µM; 99,000 compounds, 0.39% hits; AID 1048
SRC1 TRFRET art = counter-screen for PPARgamma SRC-1 recruitment agonists: TR-FRET artefact. TR-FRET detection artefact counter-screen, emission ratio; hits give high values. 99,000 compounds, 0.34% hits. TR-FRET ratio at 8 µM; in the data active = TR-FRET ratio above about 2300
* = called active by the depositor; x = no result shown. This is a sample that favours compounds with a hit; in the whole collection about 0.84% have one here. Rule as the data show it, unless noted: active = TR-FRET ratio above about 2000; inactive = the rest.

SMILES	SRC2 TRFRET art	PPARg SRC2 recr	PPARg SRC-3 ag	PPARg SRC1 recr	SRC3 TRFRET art	SRC1 TRFRET art
CC(=O)OCC(=O)Nc1cc(S(=O)(=O)N2CCCCCC2)ccc1Cl	1518	3	-2	-3	1482	1694
O=C(Nc1ccc(Cl)cc1)Nc1ccc(S(=O)(=O)Nc2ncccn2)cc1	1569	7	4	4	1543	1792
CCCc1nc2c(sc3nc4c(cc32)COC(C)(C)C4)c(=O)n1CCN(CC)CC	1615	6	0	3	1662	1802
Cc1cc2cc(CNC(=O)c3ccc(S(=O)(=O)N(C)C)cc3)ccc2n1C	2108*	3	2	-3	x	x
O=C(CCN1C(=O)c2ccccc2C1=O)Nc1ccc(-c2nc3ccccc3o2)cc1	1271	-4	-15	19*	x	x
Cc1ccc(S(=O)(=O)N(C)c2c(C)ccc(S(=O)(=O)NC(C)(C)C)c2C)cc1	1634	0	-2	-10	1660	1670
N#Cc1ccccc1Sc1ccccc1C(=O)OCc1nnc(-c2ccccc2)o1	2002*	-3	-2	6	x	x
Cc1c(NC(=O)Cc2ccccc2)cccc1C(=O)NN1C(=O)c2ccccc2C1=O	1551	6	-2	1	1411	1730
CCOC(=O)Nc1cccc(NC(=O)c2ccccc2F)c1	1470	9	3	9	1632	2378*
O=c1c(Cl)nc2cc(Cl)ccc2n1CCNc1ncc(C(F)(F)F)cc1Cl	1553	3	-6	32*	x	x
COc1ccc(-c2csc(NNC3=NCCCCC3)n2)cc1	1429	7	5	3	1498	1628
Cc1cc(=O)n2cccc(O)c2n1	1356	1	2	-4	1591	1616
COc1ccc(/C=C(/C#N)C(=O)Nc2ccccc2C)cc1C(=O)O	1715	-1	4	5	1518	1970
COc1ccc(CSCC(=O)N/N=C/c2ccc(OCC(=O)NCc3ccco3)cc2)cc1	1647	-1	5	7	x	x
Cc1cc(=O)n(C2CCS(=O)(=O)C2)[nH]1 (stereo not given)	1569	-1	2	-1	1521	1888
Cn1cnnc1SCc1ccc(C(=O)N=Nc2c(O)n(C)c3ccccc23)cc1	1643	23*	3	8	1751	1595
Cc1cc2occ(CC(=O)OCC(=O)Nc3sc4c(c3C#N)CCC(C)C4)c2cc1C (stereo not given)	1549	-6	-3	2	1674	1666
CCc1ccc2nc3c(c(C(=O)O)c2c1)CCC3	1632	9	9	1	x	x
CCOC(=O)n1cc(-c2cnc(CNC(=O)C(C)(c3ccccc3)c3ccccc3)o2)c2ccccc21	1921	28*	-3	9	1588	1619
C[N+]1(C2CCC3CCCC2C3O)CCCCC1 (stereo not given)	1484	2	2	5	1464	1667
CN(CC1CCCO1)S(=O)(=O)c1ccc(C(=O)Nc2ccc3c(c2)OCO3)cc1 (stereo not given)	1460	11	3	4	1432	1902
Cc1cc(C)c2c(c1)NC(c1cc3c(cc1Br)OCO3)C1CC=CC21 (stereo not given)	1654	6	0	45*	1516	3042*
CCOC(=O)c1sc(=NC(=O)COc2ccc(Cl)cc2)n(C)c1C	1448	5	3	-3	1434	1669
CCc1ccc(C2CC(=O)N3CN(c4ccccc4)CSC3=C2C#N)cc1 (stereo not given)	1752	9	16	5	x	x
O=C(N/N=C/c1ccc(O)cc1)Nc1cccc2nsnc12	1525	3	0	6	1521	1799
SMILES	SRC2 TRFRET art	PPARg SRC2 recr	PPARg SRC-3 ag	PPARg SRC1 recr	SRC3 TRFRET art	SRC1 TRFRET art
O=[N+]([O-])/C(C(Cl)=C(Cl)Cl)=C(\Sc1ccccc1)N1CCCCC1	1448	-5	4	-3	1632	1596
CCc1nnc(NC(=O)CSc2ncnc3c2oc2ccccc23)s1	1593	11	5	86*	x	x
CCN(CC)C(=O)c1ccccc1NC(=O)CN1C(=O)c2ccccc2C1=O	1587	-7	-4	-5	1532	1714
COc1ccc(OC)c(-c2csc(NC(=O)c3ccc(OCC4CCCO4)cc3)n2)c1 (stereo not given)	1749	-2	-3	2	2496*	1767
Cc1nonc1CC(=O)N1CCCC(C(=O)c2ccc(Cl)cc2)C1 (stereo not given)	1543	0	4	5	1516	1731
COc1cccc(CSc2nc3cc4c(cc3cc2C)OCCO4)c1	1704	11	7	9	2784*	2000
Cc1ccc(S(=O)(=O)NCCn2c(C)cc3ccccc32)cc1	2803*	9	13	9	x	x
CN(C)CCSc1nnc2[nH]c3ccccc3c2n1	1535	14	-1	-2	1507	1644
COC(=O)c1ccc(C(=O)OC)c(NC(=O)C(C)(C)C)c1	1765	9	0	46*	1496	3181*
Cc1c(Cl)c([N+](=O)[O-])nn1CCCC(=O)NC1CCCCC1	1601	5	4	0	1633	2057
CCS(=O)(=O)N1CCN(c2nc(-c3ccccc3)cs2)CC1	1453	5	10	9	2121*	1774
O=C(COC(=O)C1CCN(S(=O)(=O)c2cccs2)CC1)c1cc2ccccc2o1	2135*	7	0	-3	x	x
CCc1nc2ccc(C(=O)Nc3nnc(C)s3)cc2nc1CC	1452	-3	2	478*	1708	6131*
CCOC(=O)c1sc(=NC(=O)c2ccccc2)n(C)c1C	2392*	8	6	3	2902*	2795*
Cc1cc(=O)[nH]c2c1c(C)nn2C1CCCC1	4512*	73*	4	7	x	x
O=C(NCCCN1CCCC1=O)c1ccc2c(c1)ncn2C1CCCCC1	1531	22*	0	-2	1645	1914
COc1cccc(/C=c2/s/c(=C(\C#N)C(=O)N3CCOCC3)n(-c3ccccc3)c2=O)c1	1688	4	48*	6	x	x
CCOC(=O)c1ccc(N2CSC3=C(C#N)C(c4cccs4)CC(=O)N3C2)cc1 (stereo not given)	2211*	20	19	7	x	x
O=S(=O)(c1ccc(N2CCN(S(=O)(=O)c3ccc4c(c3)OCCO4)CC2)nc1)N1CCCC1	2273*	12	34*	18	x	x
CCN(CC)C(=O)CSc1nc2ncccc2[nH]1	1315	10	32*	6	x	x
CCN(CC)c1ccc(/C=C(/C#N)c2nc3ccc(C)cc3[nH]2)c(OC(C)C)c1	1540	1	8	7	x	x
O=S(=O)(c1ccccc1)c1nc(-c2ccco2)oc1N1CCOCC1	1561	5	3	26*	x	x
Cc1nnc(SCC(=O)NCc2ccccc2Cl)[nH]c1=O	1530	1	2	1	1611	1762
Cn1c(C(=O)NCc2ccco2)cc2c(=O)[nH]c3ccccc3c21	1736	6	0	23*	1309	2510*
O=C1CC(SC2=NCCS2)C(=O)N1c1cccc(Cl)c1Cl (stereo not given)	1364	-11	-4	-11	1510	1502

Assay outcomes from PubChem BioAssay.
